# Measurements published in ChEMBL document CHEMBL3988442, “University of Dundee, Small-Polar-MMV Screening Library” (2021).
# For some of these results: Entries with a potency or affinity are not part of this list.
# Experiments:
# Parameters in all cases: scale not given: direction of the effect not stated beside the values
# [1] = target: Protein translocase subunit SecA (Escherichia coli (strain K12)) (UniProt P10408); assay: Assay to Identify E. coli SecA ATPase Inhibitors; type: functional; settings: 30 µM
# [2] = target: T1, Ubiquitin-activating enzyme e1, putative (Leishmania donovani (strain BPK282A1)) (UniProt E9BSI1); assay: Leishmania donovani Ubiquitin Activating Enzyme (LdE1); type: functional; settings: 30 µM
# T1 sequence (whole entry): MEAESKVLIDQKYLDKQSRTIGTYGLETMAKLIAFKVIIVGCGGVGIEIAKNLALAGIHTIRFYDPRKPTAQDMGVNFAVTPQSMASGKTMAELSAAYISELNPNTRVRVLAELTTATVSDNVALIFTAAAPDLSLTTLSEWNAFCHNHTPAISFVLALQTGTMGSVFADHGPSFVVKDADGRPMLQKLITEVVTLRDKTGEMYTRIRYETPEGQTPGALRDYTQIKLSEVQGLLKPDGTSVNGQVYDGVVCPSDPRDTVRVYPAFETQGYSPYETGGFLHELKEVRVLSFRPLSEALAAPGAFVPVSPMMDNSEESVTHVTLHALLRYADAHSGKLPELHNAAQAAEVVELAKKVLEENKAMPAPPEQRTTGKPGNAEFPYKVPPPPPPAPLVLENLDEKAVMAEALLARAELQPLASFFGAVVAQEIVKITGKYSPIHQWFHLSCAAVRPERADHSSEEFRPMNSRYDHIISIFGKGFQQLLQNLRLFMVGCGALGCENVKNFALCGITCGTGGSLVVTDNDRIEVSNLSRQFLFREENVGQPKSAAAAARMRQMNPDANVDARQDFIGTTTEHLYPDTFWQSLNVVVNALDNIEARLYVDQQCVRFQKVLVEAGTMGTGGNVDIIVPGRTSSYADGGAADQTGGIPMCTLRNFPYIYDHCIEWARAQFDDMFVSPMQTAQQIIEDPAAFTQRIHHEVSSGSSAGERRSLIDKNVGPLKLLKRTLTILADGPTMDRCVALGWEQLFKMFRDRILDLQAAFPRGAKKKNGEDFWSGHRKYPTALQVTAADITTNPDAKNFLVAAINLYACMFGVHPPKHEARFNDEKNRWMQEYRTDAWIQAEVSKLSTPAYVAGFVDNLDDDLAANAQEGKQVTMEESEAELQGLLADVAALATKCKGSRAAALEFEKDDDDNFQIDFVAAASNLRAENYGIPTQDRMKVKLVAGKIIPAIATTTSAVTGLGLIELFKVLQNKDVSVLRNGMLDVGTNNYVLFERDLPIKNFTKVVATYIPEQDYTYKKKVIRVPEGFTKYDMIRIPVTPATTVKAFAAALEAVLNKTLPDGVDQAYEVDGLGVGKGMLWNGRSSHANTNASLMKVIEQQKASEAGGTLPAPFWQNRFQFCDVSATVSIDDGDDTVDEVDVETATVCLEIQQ
# [3] = target: AMP-activated protein kinase, AMPK (Homo sapiens) (UniProt P54646+O43741+P54619+Q9UGJ0+Q9Y478+Q13131+Q9UGI9); assay: AMP-dependent Kinase enzyme assay. An in vitro enzyme assay that detects ADP turnover that is directly proportional to AMPK activity. This uses naive AMPK that is activated during the assay with MK-8722; type: functional; settings: 30 µM
# [4] = target: Sialic acid-binding Ig-like lectin 9 (Homo sapiens) (UniProt Q9Y336); assay: Hs-Siglec9 ALPHAscreen SOP 20170721; settings: 10 µM
# Trypanosoma cruzi = assay: Trypanosoma cruzi phosphomannomutase and mannose-1-phosphate guanylyltransferase assay; type: functional; settings: 10 µM
# [5] = target: T2, Arginase-2, mitochondrial (Homo sapiens) (UniProt P78540); assay: in vitro enzyme assay to detect the production of urea directly proportional to the activity of Arginase II; type: functional; settings: 33.3 µM; note: in the data most compounds retested in dose-response had high values
# T2 sequence (whole entry): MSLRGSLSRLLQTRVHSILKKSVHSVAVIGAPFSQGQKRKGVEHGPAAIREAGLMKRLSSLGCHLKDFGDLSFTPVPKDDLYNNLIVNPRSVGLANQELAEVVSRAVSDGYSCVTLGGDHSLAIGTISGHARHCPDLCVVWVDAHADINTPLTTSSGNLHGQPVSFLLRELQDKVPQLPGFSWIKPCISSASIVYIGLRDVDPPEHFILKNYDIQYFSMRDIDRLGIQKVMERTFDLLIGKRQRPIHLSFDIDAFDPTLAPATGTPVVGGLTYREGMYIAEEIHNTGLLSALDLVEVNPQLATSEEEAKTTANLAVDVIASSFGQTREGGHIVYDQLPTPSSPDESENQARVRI
# [6] = target: T3, Proteasome subunit beta (Trypanosoma cruzi) (UniProt O96673); assay: Trypanosoma cruzi proteasome chymotrypsin-like activity (TcProtChymo) assay.; note: in the data most compounds retested in dose-response had high values; type: functional; settings: 9.37 µM
# T3 sequence (whole entry): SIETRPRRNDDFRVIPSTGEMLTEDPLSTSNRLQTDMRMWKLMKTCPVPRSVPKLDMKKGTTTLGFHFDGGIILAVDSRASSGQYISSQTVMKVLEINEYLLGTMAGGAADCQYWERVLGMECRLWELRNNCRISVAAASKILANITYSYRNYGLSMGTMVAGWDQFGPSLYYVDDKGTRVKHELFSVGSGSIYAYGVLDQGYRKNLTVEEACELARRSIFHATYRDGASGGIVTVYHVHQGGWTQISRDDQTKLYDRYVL
# Homo sapiens = species: Homo sapiens; assay: To identify inhibition of the IFN signalling (Jak-Stat) pathway via expression of an eGFP reporter gene under the control of an IFN-stimulated response element (ISRE) containing MxA promoter.; type: functional; settings: 30 µM
# [7] = target: T4, Tyrosyl-tRNA synthetase, putative (Trypanosoma cruzi (strain CL Brener)) (UniProt Q4DSP6); assay: Trypanosoma cruzi tyrosyl tRNA synthetase (TcYRS) _High Tyrosine SOP; type: functional; settings: 30 µM; note: in the data most compounds retested in dose-response had high values
# T4 sequence (whole entry): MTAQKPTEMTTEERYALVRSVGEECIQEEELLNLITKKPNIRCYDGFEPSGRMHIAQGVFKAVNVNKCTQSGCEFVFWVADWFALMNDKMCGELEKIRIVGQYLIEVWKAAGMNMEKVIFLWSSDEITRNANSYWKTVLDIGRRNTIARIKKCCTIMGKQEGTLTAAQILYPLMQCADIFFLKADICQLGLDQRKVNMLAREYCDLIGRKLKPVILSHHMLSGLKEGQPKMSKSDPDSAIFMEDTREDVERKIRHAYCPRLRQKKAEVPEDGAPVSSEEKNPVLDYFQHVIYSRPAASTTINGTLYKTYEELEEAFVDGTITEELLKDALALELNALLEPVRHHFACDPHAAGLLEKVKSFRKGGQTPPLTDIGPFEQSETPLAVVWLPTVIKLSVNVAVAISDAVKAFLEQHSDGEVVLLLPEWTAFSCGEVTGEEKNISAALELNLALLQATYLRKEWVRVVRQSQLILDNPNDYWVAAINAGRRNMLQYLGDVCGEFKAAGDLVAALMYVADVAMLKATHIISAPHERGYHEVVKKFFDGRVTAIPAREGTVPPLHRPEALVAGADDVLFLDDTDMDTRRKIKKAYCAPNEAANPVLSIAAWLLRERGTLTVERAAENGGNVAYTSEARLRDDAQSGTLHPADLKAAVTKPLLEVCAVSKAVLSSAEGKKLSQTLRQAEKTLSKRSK
# [8] = target: T4, Tyrosyl-tRNA synthetase, putative (Trypanosoma cruzi (strain CL Brener)); assay: Trypanosoma cruzi tyrosyl tRNA synthetase (TcYRS) SOP; type: functional; settings: 30 µM
# [9] = target: Chromo domain-containing protein 1 (Saccharomyces cerevisiae (strain ATCC 204508 / S288c) (Baker's yeast)) (UniProt P32657); assay: ScCHD-1 Enzyme Inhibition Assay; type: functional; settings: 30 µM; note: in the data most compounds retested in dose-response had high values
# Chromo domain-containing protein 1 (Saccharomyces cerevisiae (strain ATCC 204508 / S288c) (Baker's yeast)), sequence (P32657 whole entry, the tested form may be a part): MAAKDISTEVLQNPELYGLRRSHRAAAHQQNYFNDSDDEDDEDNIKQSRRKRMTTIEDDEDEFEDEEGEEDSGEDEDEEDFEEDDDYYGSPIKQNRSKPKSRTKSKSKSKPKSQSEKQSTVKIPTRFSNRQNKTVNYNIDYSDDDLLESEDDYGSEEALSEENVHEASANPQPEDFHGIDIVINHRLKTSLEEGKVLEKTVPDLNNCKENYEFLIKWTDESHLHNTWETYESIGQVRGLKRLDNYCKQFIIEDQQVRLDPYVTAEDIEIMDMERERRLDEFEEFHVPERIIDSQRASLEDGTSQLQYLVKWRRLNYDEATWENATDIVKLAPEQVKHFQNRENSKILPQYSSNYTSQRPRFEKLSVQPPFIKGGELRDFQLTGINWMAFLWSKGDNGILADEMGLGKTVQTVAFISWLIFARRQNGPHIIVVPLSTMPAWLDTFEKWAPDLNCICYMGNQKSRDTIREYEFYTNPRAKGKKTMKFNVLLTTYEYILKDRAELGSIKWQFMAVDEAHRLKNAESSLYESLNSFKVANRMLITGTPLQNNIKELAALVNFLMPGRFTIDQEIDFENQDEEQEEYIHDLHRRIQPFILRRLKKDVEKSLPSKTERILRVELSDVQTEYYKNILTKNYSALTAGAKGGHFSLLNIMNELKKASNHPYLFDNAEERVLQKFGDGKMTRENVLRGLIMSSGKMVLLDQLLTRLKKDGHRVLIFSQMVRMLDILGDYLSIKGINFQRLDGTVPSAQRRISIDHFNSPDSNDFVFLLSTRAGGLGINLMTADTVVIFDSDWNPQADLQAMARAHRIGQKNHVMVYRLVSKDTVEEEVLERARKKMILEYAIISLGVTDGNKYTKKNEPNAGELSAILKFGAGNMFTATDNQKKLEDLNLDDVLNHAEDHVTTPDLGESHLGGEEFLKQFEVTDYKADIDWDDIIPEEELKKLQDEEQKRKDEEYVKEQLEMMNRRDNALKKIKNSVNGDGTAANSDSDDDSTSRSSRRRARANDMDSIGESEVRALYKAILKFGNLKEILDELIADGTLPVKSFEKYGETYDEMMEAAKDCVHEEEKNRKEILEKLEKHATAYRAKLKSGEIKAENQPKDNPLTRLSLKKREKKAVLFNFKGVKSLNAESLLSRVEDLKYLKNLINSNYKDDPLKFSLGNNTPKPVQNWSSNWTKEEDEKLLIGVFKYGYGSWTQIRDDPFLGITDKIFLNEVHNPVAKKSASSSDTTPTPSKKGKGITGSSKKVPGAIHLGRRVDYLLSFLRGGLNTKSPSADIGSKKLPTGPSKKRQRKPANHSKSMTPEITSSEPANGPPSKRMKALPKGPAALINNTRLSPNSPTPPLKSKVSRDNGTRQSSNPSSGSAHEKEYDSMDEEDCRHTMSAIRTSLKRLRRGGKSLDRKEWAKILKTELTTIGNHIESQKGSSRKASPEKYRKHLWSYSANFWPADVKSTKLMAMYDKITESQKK
# Protein translocase subunit SecA (Escherichia coli (strain K12)), sequence (P10408 whole entry): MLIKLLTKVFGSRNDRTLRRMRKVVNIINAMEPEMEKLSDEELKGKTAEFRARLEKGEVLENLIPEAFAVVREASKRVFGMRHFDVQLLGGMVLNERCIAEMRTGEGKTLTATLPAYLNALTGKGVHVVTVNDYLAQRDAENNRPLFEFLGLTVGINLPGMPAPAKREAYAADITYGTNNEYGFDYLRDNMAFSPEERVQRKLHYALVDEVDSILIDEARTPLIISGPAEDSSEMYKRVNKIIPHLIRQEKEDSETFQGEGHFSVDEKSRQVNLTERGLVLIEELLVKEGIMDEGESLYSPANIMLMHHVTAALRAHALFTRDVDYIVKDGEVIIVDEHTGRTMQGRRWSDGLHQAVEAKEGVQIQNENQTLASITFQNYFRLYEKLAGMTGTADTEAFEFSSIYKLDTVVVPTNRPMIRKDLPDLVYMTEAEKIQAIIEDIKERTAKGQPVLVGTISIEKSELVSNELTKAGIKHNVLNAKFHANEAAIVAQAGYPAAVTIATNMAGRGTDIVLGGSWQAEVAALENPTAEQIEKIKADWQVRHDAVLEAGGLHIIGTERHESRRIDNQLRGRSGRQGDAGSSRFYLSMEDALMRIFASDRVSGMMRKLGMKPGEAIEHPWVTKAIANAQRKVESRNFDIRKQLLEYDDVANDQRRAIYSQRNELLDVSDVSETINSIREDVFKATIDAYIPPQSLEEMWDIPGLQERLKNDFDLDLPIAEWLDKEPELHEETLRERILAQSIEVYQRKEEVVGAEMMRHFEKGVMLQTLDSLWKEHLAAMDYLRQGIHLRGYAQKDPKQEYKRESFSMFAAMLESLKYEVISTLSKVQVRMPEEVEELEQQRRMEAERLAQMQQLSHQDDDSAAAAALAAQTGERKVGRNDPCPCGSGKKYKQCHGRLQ
# Sialic acid-binding Ig-like lectin 9 (Homo sapiens), sequence (Q9Y336 whole entry): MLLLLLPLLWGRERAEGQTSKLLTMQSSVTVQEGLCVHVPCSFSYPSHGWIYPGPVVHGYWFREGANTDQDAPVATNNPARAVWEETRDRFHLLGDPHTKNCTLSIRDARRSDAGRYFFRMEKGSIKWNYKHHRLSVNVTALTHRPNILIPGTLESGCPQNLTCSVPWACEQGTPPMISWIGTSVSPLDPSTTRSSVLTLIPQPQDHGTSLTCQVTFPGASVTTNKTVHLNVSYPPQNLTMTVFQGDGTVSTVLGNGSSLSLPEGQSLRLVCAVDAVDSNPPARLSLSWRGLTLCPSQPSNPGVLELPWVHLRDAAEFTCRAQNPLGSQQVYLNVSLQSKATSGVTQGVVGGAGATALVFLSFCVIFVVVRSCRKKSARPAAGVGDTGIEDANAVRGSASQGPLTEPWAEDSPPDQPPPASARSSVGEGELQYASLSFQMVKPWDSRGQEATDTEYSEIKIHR
SMILES,Percent Effect [1] [%],Percent Effect [2] [%],Percent Effect [3] [%],Percent Effect [4] [%],Percent Effect (Trypanosoma cruzi) [%],Percent Effect [5] [%],Percent Effect [6] [%],Percent Effect (Homo sapiens) [%],Percent Effect [7] [%],Percent Effect [8] [%],Percent Effect [9] [%]
COc1ccc(C2CCCN2C(=O)c2csc(NC(C)=O)n2)cc1 (stereo unspecified),-5.5,18.2,41.8,-5.49,-3.37,2.85,4.56,17.3,6.8,12.2,-8.21
COCCN1CCc2cc(C(=O)NCC3CC3)c(NC(C)C)nc2CC1,-2.06,8,4.16,9.64,-1.74,-27.8,13.2,55.7,1.04,12.5,-10.2
Fc1ccc(OCc2noc(CN3CCc4cncnc4C3)n2)cc1,-0.114,13.2,-14.5,2.94,2.26,-29.5,18.1,1.44,31.9,21.9,-2.74
CCN(CC1CCCO1)C(=O)Nc1cc(OC)c(OC)cc1C (stereo unspecified),-8.28,27.9,-14.4,12.7,4.06,-2.28,9.26,-8.32,8.37,21.5,-9.07
Cc1nn(C(C)C)c(C)c1NC(=O)c1ccccc1,-2.77,2.74,-0.803,6.74,4.17,-2.4,14.5,-0.0619,7.29,-3.7,-1.66
COc1cccc(CNC(=O)N2CCN(Cc3cc(C)on3)CC2)c1,-1.41,15.2,-1.11,-7.32,-6.33,0.38,1.39,25.8,5.42,11.4,-5.16
C[C@@H]1CN(C(=O)c2cnc(C3CC3)nc2)CC[C@@]1(O)C1CCOCC1,-3.43,10.8,-4.34,21.6,4.44,-8.57,6.55,-5.6,4.76,9.76,-5.75
CS(=O)(=O)NC[C@]12COC[C@H]1CN(C(=O)c1ccoc1)C2,-3.11,7.79,7.55,7.59,-1.87,4.52,10.6,21.3,5.29,11.5,-4.91
Cc1ccc(CNCC2CCc3nnc(C(C)C)n3C2)s1 (stereo unspecified),-1.99,-1.39,-8.87,-3.91,-1.46,-3.97,4.56,-6.98,1.05,0,-1.15
CCN1CCC(NC(=O)CN2CCc3c(ncn3C)C2)CC1,-4.55,6.33,-3.84,-0.206,-3.59,6.24,9.43,10.1,-7.29,0,-5.67
CCc1nc(CN(CC(N)=O)C(C)C)cs1,-2.67,17.7,0.603,3.91,1.23,-1.14,7.78,7.33,10.3,21.5,-2.93
